# In PubChem BioAssay:
# Where “and” joins values, the source holds several entries; their conditions need not be identical. Equal values may be shown once. Calls of active or inactive are those of the source.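 The calls were made as follows, unless noted: active = compounds whose cell count with miR-34 switched on is under 0.7 times the count with it off; inactive = the rest.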
# How the values were obtained:
# [1] = liver-stage malaria parasite growth inhibition, primary screen, cell-based, HepG2, luciferase luminescence, HepG2 viability (AID 624349; in the data active = parasite load remaining mostly below about 12%, no sharp cut-off; inactive = mostly above about 10%;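 also: 100% = mean of DMSO negative control wells on the same plate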); conditions: P. berghei liver stage in HepG2, luciferase luminescence, concentration not given here; parasite load remaining: stronger effect = lower value; viability: measured here: HepG2 viability without parasites
# [2] = stimulators of nuclear beta-catenin in C2C12, primary screen, imaging, WNT3A-conditioned medium, mouse C2C12, NPC library (AID 1117326; in the data active = nuclear beta-catenin stimulation mostly above about 4.2%, no sharp cut-off; inactive = mostly below about 10%); conditions: stronger effect = higher value
# [3] = stimulators of insulin release from INS-1E, primary screen, cell-based, 5 mM glucose, NPC library (AID 1117329;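 active = compound raises insulin release from rat beta cells at 5 mM glucose, no numeric limit stated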); conditions: rat INS-1E insulin secretion, at 10 µM, stronger effect = higher value
# [4] = growth inhibition of GSK3B-pretreated HCT116 cells – cell-based, CellTiter-Glo, 0.2 to 20 µM (AID 1117336;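 active = compounds lowering colon cancer cell viability after pretreatment blocking the GSK3B kinase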); conditions: HCT116 viability after GSK3B inhibitor, at 20 µM, stronger effect = higher value
# [5] = inhibition of endothelial tube formation, primary screen, imaging, VEGF stimulated, CD31 staining, tube area, NPC library (AID 1117340;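 active = compound that reduces growth-factor-driven endothelial tube area in a mixed cell culture, no cutoff stated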); conditions: VEGF-stimulated ADSC/ECFC co-culture, at 10 µM, stronger effect = higher value
# [6] = glucagon-like peptide 1 release enhancers, primary assay, NCI-H716 cell line, NPC library (AID 1117341;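 active = compound raises GLP1 secretion from the human gut endocrine cells, with no numeric limit stated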); conditions: NCI-H716 cells, at 10 µM, stronger effect = higher value
# [7] = HCT116 colon cancer cell growth inhibition, primary screen, CellTiter-Glo luminescence, NPC library (AID 1117342;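 active = compounds that lower survival of HCT116 colon cancer cells in the luminescence readout, no numeric limit stated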); conditions: at 20 µM (top of the series)
# [8] = CellTiter-Glo luminescent readout of SW480 viability loss, NPC library primary (AID 1117343;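 active = compounds that lower viability of the colon cancer cells in the luminescence readout, with no numeric limit stated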); conditions: CellTiter-Glo luminescence; at 20 µM (top of the series)
# [9] = decreased DLD-1 cellular survival, CellTiter-Glo luminescent readout, NPC compound collection, primary HTS (AID 1117346;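 active = compounds that lower survival of DLD-1 colon cancer cells in the luminescence readout, no cutoff given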); conditions: DLD-1 viability, CellTiter-Glo luminescence; at 20 µM (top of the series)
# [10] = differential killing of epithelial or mesenchymal cells, primary screen, imaging, PC-3E GFP, TEM4-18 mCherry, co-culture (AID 1345086;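 active = compounds killing one labelled cell type while sparing the other, by normalised counts and ratio limits, not self-fluorescent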;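 as to all read-outs here: cells exposed to compound for 72 h before imaging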;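 as to red/green cell ratio (normalised): normalised mesenchymal count divided by normalised epithelial count so high means epithelial killing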); conditions: imaging cell counts, at 1 µM; for red/green cell ratio (normalised): actives lie on both sides
# [11] = sensitizers of A549 cells to miR-34 induction, primary screen, imaging, A549 dox-inducible miR-34, nuclei and caspase counts (AID 1347080); conditions: A549 miR-34 inducible, Hoechst nuclei count, 48 h
# [12] = survival rescue of mitochondrial mutant cells in low glucose, primary screen, MELAS cybrids, Rieske KO mouse fibroblasts, CellTiter-Glo (AID 1508586;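 active = mean z-score across replicates of 1.96 or higher in either the MELAS or the Rieske mutant cell line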;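 also: z relative to plate mean and SD of compound and empty wells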)
# [13] = target: NAD(+) hydrolase SARM1 (Homo sapiens) (UniProt Q6SZW1); assay: SARM1 TIR NADase inhibitors, cell lysate, NAD-Glo luminescence (AID 1508614;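 active = compound whose remaining NAD level is above about 45 nM, limit read from the data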;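 also: higher remaining NAD means stronger inhibition of SARM1 NADase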); conditions: SAM-TIR HEK293T lysate NADase, at 1 µM, stronger effect = higher value
# Sequence of NAD(+) hydrolase SARM1 (Homo sapiens) (Q6SZW1 whole entry, looked up): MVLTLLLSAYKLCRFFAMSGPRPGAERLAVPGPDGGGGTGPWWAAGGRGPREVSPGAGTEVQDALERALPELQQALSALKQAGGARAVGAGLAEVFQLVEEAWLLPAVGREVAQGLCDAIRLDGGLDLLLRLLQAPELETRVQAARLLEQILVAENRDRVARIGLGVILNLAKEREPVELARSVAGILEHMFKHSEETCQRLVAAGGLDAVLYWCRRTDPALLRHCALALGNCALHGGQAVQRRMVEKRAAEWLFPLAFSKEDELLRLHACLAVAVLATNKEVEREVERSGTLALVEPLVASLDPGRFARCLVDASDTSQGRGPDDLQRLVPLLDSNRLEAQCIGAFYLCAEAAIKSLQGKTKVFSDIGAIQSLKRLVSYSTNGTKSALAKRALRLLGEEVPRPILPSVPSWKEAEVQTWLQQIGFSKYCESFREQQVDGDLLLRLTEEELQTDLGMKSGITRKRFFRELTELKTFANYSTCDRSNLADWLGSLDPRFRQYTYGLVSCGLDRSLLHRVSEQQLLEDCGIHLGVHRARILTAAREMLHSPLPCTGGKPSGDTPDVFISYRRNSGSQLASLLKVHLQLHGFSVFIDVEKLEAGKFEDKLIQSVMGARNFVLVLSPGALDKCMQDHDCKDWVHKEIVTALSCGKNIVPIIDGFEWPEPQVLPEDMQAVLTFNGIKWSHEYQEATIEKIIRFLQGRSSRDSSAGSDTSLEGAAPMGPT
# [14] = viability rescue of complex I mutant cybrids, primary screen, cell-based, galactose medium, ATP luminescence (AID 1645843;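 active = z-score of at least 1.8 in each of two replicates, scored against plate mean and spread of sample wells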;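 also: positive z means more ATP and so rescue of galactose-driven cybrid death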); conditions: complex I mutant cybrid cells, 72 h, stronger effect = higher value
# [15] = tested on: Aerobactin synthetase IucA (Klebsiella pneumoniae, hypervirulent); assay: IucA enzyme inhibition, biochemical, LOPAC library, absorbance readout (AID 1346212; call rule not given here;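 also: 100% = no compound wells and 0% = no enzyme wells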); conditions: IucA enzyme assay, absorbance (OD) readout; stronger effect = lower value;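 tested at 8 µM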
# [16] = hESC survival regulators, cell-based (AID 493140; call rule not given here;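 also: cells exposed to compounds for four days before counting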); conditions: human embryonic stem cell survival screen; stronger effect = higher value
# [17] = measured here: epithelial PC-3E GFP cell survival
# [18] = measured here: mesenchymal TEM4-18 mCherry cell survival
# [19] = measured here: relative caspase fold change +Dox/-Dox
# [20] = measured here: total cells with miR-34 induction, stronger effect = lower value
# [21] = measured here: total cells without miR-34 induction
# [22] = MELAS cybrid survival, CellTiter-Glo 48 h, stronger effect = higher value
# [23] = Rieske KO mouse fibroblast survival, CellTiter-Glo 72 h
structure (smiles),measurement,setting,value
O=C(O)Cc1ccccc1,parasite load remaining,[1],25.8% (inactive) and 52.8% (inactive)
same,viability,[1],91.1% and 112%
same,nuclear beta-catenin stimulation,[2]; at 10 µM,0.2% (inactive)
same,nuclear beta-catenin stimulation,"[2]; stimulation, at 2 µM",0.3%
same,insulin secretion stimulation,[3],-1.1% (inactive)
same,viability decrease,[4],-0.05% (inactive)
same,tube area decrease,[5],-39.3% (inactive)
same,GLP1 secretion stimulation,[6],-0.3% (inactive)
same,inhibition of viability,[7],-9.8% (inactive)
same,viability decrease (inhibition),[8],8.6% (inactive)
same,viability decrease (inhibition),[9],0.45% (inactive)
same,red/green cell ratio (normalised),[10],0.91 (inactive)
same,normalised cell number,[10]; [17],1.01
same,normalised cell number,[10]; [18],0.92
same,fold change,[11]; stronger effect = lower value,0.869 (inactive) and 0.823 (inactive)
same,fold change,[11]; [19],4.43 and 1.17
same,cell count,[11]; [20],10700 and 9120
same,cell count,[11]; [21],12300 and 11100
same,z-score,[12]; [22],0.496 (inactive)
same,z-score,[12]; [23],0.0978
same,remaining NAD,[13],10 nM (inactive)
same,z-score,[14],0.455 (inactive)
CC[N+](CC)(CC)CC,nuclear beta-catenin stimulation,[2]; at 10 µM,3.6% (inactive)
same,nuclear beta-catenin stimulation,"[2]; stimulation, at 2 µM",0.6%
same,insulin secretion stimulation,[3],0.7% (inactive)
same,viability decrease,[4],-2% (inactive)
same,tube area decrease,[5],1.4% (inactive)
same,GLP1 secretion stimulation,[6],-1.5% (inactive)
same,inhibition of viability,[7],-13.1% (inactive)
same,viability decrease (inhibition),[8],95.5% (active)
same,viability decrease (inhibition),[9],1.35% (inactive)
same,remaining activity,[15],93.6% (inactive)
same,fold change,[11]; stronger effect = lower value,0.929 (inactive)
same,fold change,[11]; [19],1.25
same,cell count,[11]; [20],9810
same,cell count,[11]; [21],10600
same,z-score,[14],0.685 (inactive)
CCCC[N+]1(C)[C@@H]2CC(OC(=O)[C@H](CO)c3ccccc3)C[C@H]1[C@@H]1O[C@@H]12 (some centres not stated),parasite load remaining,[1],35.4% (inactive)
same,viability,[1],61.5%
same,nuclear beta-catenin stimulation,[2]; at 10 µM,1.5% (inactive)
same,nuclear beta-catenin stimulation,"[2]; stimulation, at 2 µM",-0.2%
same,insulin secretion stimulation,[3],0.85% (inactive)
same,viability decrease,[4],11.7% (inactive)
same,tube area decrease,[5],-20.3% (inactive)
same,GLP1 secretion stimulation,[6],0.9% (inactive)
same,inhibition of viability,[7],3.4% (inactive)
same,viability decrease (inhibition),[8],-15.4% (inactive)
same,viability decrease (inhibition),[9],-1.4% (inactive)
same,fold change,[11]; stronger effect = lower value,0.89 (inactive)
same,fold change,[11]; [19],0.894
same,cell count,[11]; [20],9520
same,cell count,[11]; [21],10700
same,z-score,[12]; [22],-0.818 (inactive) and -0.303 (inactive)
same,z-score,[12]; [23],-0.588 and -0.226
same,z-score,[14],0.285 (inactive)
CC(C)c1c(CN(C)C(C)Cc2ccccc2)n(C)n(-c2ccccc2)c1=O (configuration not stated),survival,[16],1.08 (inactive)
same,parasite load remaining,[1],76.8% (inactive)
same,viability,[1],87.3%
same,nuclear beta-catenin stimulation,[2]; at 10 µM,1.5% (inactive)
same,nuclear beta-catenin stimulation,"[2]; stimulation, at 2 µM",5.4%
same,insulin secretion stimulation,[3],0% (inactive)
same,viability decrease,[4],-83% (inactive)
same,tube area decrease,[5],9.4% (inactive)
same,GLP1 secretion stimulation,[6],3.9% (inactive)
same,inhibition of viability,[7],50.3% (active)
same,viability decrease (inhibition),[8],103% (active)
same,viability decrease (inhibition),[9],73.2% (active)
same,red/green cell ratio (normalised),[10],1.06 (inactive)
same,normalised cell number,[10]; [17],0.93
same,normalised cell number,[10]; [18],0.98
same,fold change,[11]; stronger effect = lower value,0.889 (inactive)
same,fold change,[11]; [19],1.06
same,cell count,[11]; [20],8350
same,cell count,[11]; [21],9380
same,z-score,[12]; [22],-1.05 (inactive)
same,z-score,[12]; [23],0.158
same,remaining NAD,[13],10 nM (inactive)
